Measurements published in PubChem BioAssay AID1004 (SRMLSC, 2008).
A number with no mark means an inactive call.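 The calls were made as follows: active = viability at 10 µM of 29.74% or lower, 3 SD below the compound median; inactive = the rest.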

Experiment: viability of HCT116 lacking mutant beta-catenin – cell-based, DP diverse set, validation, pilot screen (AID 1004)
Conditions: HCT116 (mutant beta-catenin deleted) viability, CellTiter-Glo, 60 h; at 10 µM; active compounds read low

Question: With `COc1ccc2c3c1O[C@H]1C[C@@H](O)C=C[C@@]31CCN(C)C2` as the molecule, how does the viability read?
Answer: The viability was 94%.

Question: With `CCOC(=O)c1ncn2c1CN(C)C(=O)c1cc(F)ccc1-2` as the molecule, how does the viability read?
Answer: Its viability is 99.8%.

Question: With `C=C(CCC12O[C@H](C(=O)O)[C@@](O)(C(=O)O)[C@](C(=O)O)(O1)[C@H](OC(=O)/C=C/[C@@H](C)C[C@@H](C)CC)[C@H]2O)[C@@H](OC(C)=O)[C@H](C)Cc1ccccc1` as the molecule, how does the viability read?
Answer: The viability was 100%.

Question: Which viability does the source give for `O=c1c2ccccc2nc2n1CCc1c-2[nH]c2ccccc12` here?
Answer: The viability was 90.5%.

Question: With `O=c1[nH]cc(F)c(=O)[nH]1` as the molecule, how does the viability read?
Answer: Its viability is 58.1%.

Question: For `CN1CCN(C2Cc3ccccc3Sc3ccc(S)cc32)CC1` (stereo not given), which viability is on record?
Answer: Its viability is 79.5%.

Question: For `Nc1ccn([C@H]2CC[C@@H](CO)O2)c(=O)n1`, which viability is on record?
Answer: The viability was 102%.

Question: Which viability does the source give for `C=C1OC(CO)(n2cnc3c(N)ncnc32)C(O)C1O` (stereo not given) here?
Answer: The viability was 95.1%.

Question: For `CC[n+]1c(-c2ccccc2)c2cc(N)ccc2c2ccc(N)cc21`, which viability is on record?
Answer: The viability was 51.3%.

Question: With `Cc1c(C)c2c(c(C)c1O)CCC(C)(COc1ccc(CC3SC(=O)NC3=O)cc1)O2` (stereo not given) as the molecule, how does the viability read?
Answer: The viability was 92%.

Question: For `CC[C@@]1([C@@H]2O[C@@H]([C@H]3O[C@@](O)(CO)[C@H](C)C[C@@H]3C)C[C@@H]2C)CC[C@H]([C@]2(C)CC[C@]3(C[C@H](O)[C@@H](C)[C@@H]([C@@H](C)[C@@H](OC)C(C)C(=O)O)O3)O2)O1` (stereo not given in full), which viability is on record?
Answer: The viability was 93%.

Question: For `COc1ccc2cc([C@H](C)C(=O)O)ccc2c1`, which viability is on record?
Answer: Its viability is 96.8%.

Question: For `[O][C@H]1[C@@H](O)[C@@H](CO)O[C@@H](O[C@@H]2[C@@H]3OC[C@H]2O[C@H](O[C@@H]2[C@@H](O)[C@H](C[C@@H]4[C@@H]5OC[C@H]4O[CH][C@@H]5O)O[C@H](CO)[C@@H]2OS(=O)(=O)O)[C@@H]3OS(=O)(=O)O)[C@@H]1O`, which viability is on record?
Answer: The viability was 96.4%.

Question: With `CC(C)NCC(O)COc1cccc2ccccc12` (stereo not given) as the molecule, how does the viability read?
Answer: The viability was 94.6%.

Question: Which viability does the source give for `COc1ccc2cc1Oc1ccc(cc1)C[C@H]1c3c(cc4c(c3Oc3cc5c(cc3OC)CCN(C)[C@@H]5C2)OCO4)CCN1C` here?
Answer: The viability was 66.6%.

Question: Which viability does the source give for `COc1ccc(C2CNC(=O)C2)cc1OC1CCCC1` (stereo not given) here?
Answer: The viability was 99.4%.

Question: For `COc1ccc(CCN(C)CCCC(C#N)(c2ccc(OC)c(OC)c2)C(C)C)cc1OC` (stereo not given), which viability is on record?
Answer: Its viability is 88.8%.

Question: With `C[C@H]1c2cccc(O)c2C(O)=C2C(=O)[C@]3(O)C(O)=C(C(N)=O)C(=O)[C@@H](N(C)C)[C@@H]3[C@@H](O)[C@@H]21` as the molecule, how does the viability read?
Answer: The viability was 107%.

Question: For `CO/N=C(\C(=O)N[C@@H]1C(=O)N2C(C(=O)O)=C(COC(C)=O)CS[C@H]12)c1csc(N)n1`, which viability is on record?
Answer: The viability was 96.4%.

Question: Which viability does the source give for `CC1(C)CCC[C@@](C)([C@H]2CC[C@]3(C)[C@@H]2[C@H](O)C[C@@H]2[C@@]4(C)CC[C@H](O)C(C)(C)[C@@H]4[C@@H](O)C[C@]23C)O1` here?
Answer: The viability was 97.9%.

Question: With `CC(C)=CCC/C(C)=C/COc1ccc2ccc(=O)oc2c1` as the molecule, how does the viability read?
Answer: The viability was 96.8%.

Question: For `NS(=O)(=O)c1cc(C(=O)O)c(NCc2ccco2)cc1Cl`, which viability is on record?
Answer: The viability was 96.3%.

Question: For `CN=C(NC#N)NCCSCc1nc[nH]c1C`, which viability is on record?
Answer: The viability was 98.3%.

Question: With `COc1cc([C@@H]2c3cc4c(cc3[C@H](O)[C@H]3COC(=O)[C@H]23)OCO4)cc(OC)c1OC` as the molecule, how does the viability read?
Answer: The viability was 37.4%.

Question: With `C[C@]12CCC(=O)C=C1CC[C@@H]1[C@@H]2[C@@H](O)C[C@@]2(C)[C@H]1CC[C@]2(O)C(=O)CO` as the molecule, how does the viability read?
Answer: The viability was 98.9%.

Question: With `COc1ccc(/C=C/c2cc(OC)cc(=O)o2)cc1` as the molecule, how does the viability read?
Answer: The viability was 103%.

Question: For `COc1cc(-c2ccc(=O)[nH]n2)ccc1OC(F)F`, which viability is on record?
Answer: The viability was 105%.

Question: Which viability does the source give for `C=C(C)C1CC=C(C)C(O)C1` (stereo not given) here?
Answer: The viability was 94.9%.

Question: For `CC(C)C[C@H]1C(=O)N2CCC[C@H]2[C@]2(O)O[C@](NC(=O)[C@@H]3C=C4c5cccc6[nH]c(Br)c(c56)C[C@H]4N(C)C3)(C(C)C)C(=O)N12`, which viability is on record?
Answer: The viability was 89.9%.

Question: For `C[C@@H]1CC[C@]2(C(=O)O)CC[C@]3(C)C(=CCC4[C@@]5(C)C[C@@H](O)[C@H](O)[C@@](C)(CO)C5CC[C@]43C)C2[C@H]1C` (stereo not given in full), which viability is on record?
Answer: The viability was 100%.
